Assay results reported in PubChem BioAssay (EPA / NIEHS).
Several values for one entry are separate records, joined by “and”; a condition that tells them apart may be missing. Equal values may be shown once. A structure can be active in one record and inactive in another. Activity calls are given as the source filed them. How the source made its calls: active means hit-call score of the fitted dose curve at least 0.9, where 1 is the maximum; inactive means score below 0.9.

Key:
[1] = read-out: Interleukin-6 (IL6), IL6 (gene 3569); test: BSK_CASM3C_IL6: BioMAP Diversity Plus: CASM3C Assay for Interleukin-6 (IL6) Biomarker Activity for (AID 2283040); settings: primary human coronary artery smooth muscle cells; actives raise or lower the signal
[2] = read-out: Tissue plasminogen activator (tPA), PLAT (gene 5327); test: BSK_BE3C_tPA: BioMAP Diversity Plus: BE3C Assay for Tissue plasminogen activator (tPA) Biomarker Activity (AID 2283041); settings: primary human bronchial epithelial cells; actives raise or lower the signal
How it was run: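 Gain- or loss-of-signal in tPA, measured by ELISA, derived by bidirectional fitting against DMSO. Cells: human primary bronchial epithelial; read at 24 h after chemical dosing.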

[3] = read-out: Interleukin-8 (IL8), CXCL8 (gene 3576); test: BSK_CASM3C_IL8: BioMAP Diversity Plus: CASM3C Assay for Interleukin-8 (IL8) Biomarker Activity (AID 2283042); settings: primary human coronary artery smooth muscle cells; actives raise or lower the signal;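 further: IL-8 protein level quantified by ELISA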
[4] = read-out: Human Leukocyte Antigen - DR isotype (HLADR), HLA-DRA (gene 3122); test: BSK_CASM3C_HLADR: BioMAP Diversity Plus: CASM3C Assay for Human Leukocyte Antigen - DR isotype (HLADR) Biomarker Activity (AID 2283043); settings: primary human coronary artery smooth muscle cells; actives raise or lower the signal;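 further: cell-surface HLA-DR protein level quantified by ELISA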
[5] = read-out: Macrophage colony-stimulating factor (MCSF), CSF1 (gene 1435); test: BSK_CASM3C_MCSF: BioMAP Diversity Plus: CASM3C Assay for Macrophage colony-stimulating factor (MCSF) Biomarker Activity (AID 2283044); settings: primary human coronary artery smooth muscle cells; actives raise or lower the signal;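 further: M-CSF protein amount quantified by ELISA after 24 h exposure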
[6] = read-out: Low-density lipoprotein receptor (LDLR), LDLR (gene 3949); test: BSK_CASM3C_LDLR: BioMAP Diversity Plus: CASM3C Assay for Low-density lipoprotein receptor (LDLR) Biomarker Activity (AID 2283045); settings: primary human coronary artery smooth muscle cells; actives raise or lower the signal;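 further: LDLR protein level on the cell surface quantified by ELISA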
[7] = read-out: Monocyte Chemoattractant Protein-1 (MCP1), CCL2 (gene 6347); test: BSK_CASM3C_MCP1: BioMAP Diversity Plus: CASM3C Assay for Monocyte Chemoattractant Protein-1 (MCP1) Biomarker Activity (AID 2283046); settings: primary human coronary artery smooth muscle cells; actives raise or lower the signal;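 further: MCP-1 level quantified by ELISA 24 h after dosing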
[8] = BSK_CASM3C_Proliferation: Cell Proliferation Assessment in the BioMAP Diversity Plus: CASM3C Assay (AID 2283047); settings: primary human coronary artery smooth muscle cells;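 further: sulforhodamine B total protein stain as relative cell number at 560 nm; sub-confluent cells exposed 48 h before staining; fitted both ways against DMSO so gain or loss of cell number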
[9] = read-out: Monokine induced gamma interferon (MIG), CXCL9 (gene 4283); test: BSK_CASM3C_MIG: BioMAP Diversity Plus: CASM3C Assay for Monokine induced gamma interferon (MIG) Biomarker Activity (AID 2283048); settings: primary human coronary artery smooth muscle cells; actives raise or lower the signal;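 further: MIG protein level measured by ELISA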
[10] = read-out: serum amyloid A (SAA), SAA1 (gene 6288); test: BSK_CASM3C_SAA: BioMAP Diversity Plus: CASM3C Assay for serum amyloid A (SAA) Biomarker Activity (AID 2283049); settings: primary human coronary artery smooth muscle cells; actives raise or lower the signal;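 further: SAA protein level quantified by ELISA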
[11] = BSK_CASM3C_SRB: Viability Assessment in the BioMAP Diversity Plus: CASM3C Assay (AID 2283050); settings: primary human coronary artery smooth muscle cells;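 further: total protein by SRB staining as cytotoxicity measure in parallel cultures; cells exposed to compound for 24 h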
[12] = read-out: Thrombomodulin, THBD (gene 7056); test: BSK_CASM3C_Thrombomodulin: BioMAP Diversity Plus: CASM3C Assay for Thrombomodulin Biomarker Activity (AID 2283051); settings: primary human coronary artery smooth muscle cells; actives raise or lower the signal;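 further: thrombomodulin protein level measured by ELISA 24 h after dosing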
[13] = read-out: Tissue Factor, F3 (gene 2152); test: BSK_CASM3C_TissueFactor: BioMAP Diversity Plus: CASM3C Assay for Tissue Factor Biomarker Activity (AID 2283052); settings: primary human coronary artery smooth muscle cells; actives raise or lower the signal;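 further: cell surface tissue factor protein level read by ELISA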
[14] = read-out: Interferon-gamma inducible Protein 10 (IP10), CXCL10 (gene 3627); test: BSK_hDFCGF_IP10: BioMAP Diversity Plus: hDFCGF Assay for Interferon-gamma inducible Protein 10 (IP10) Biomarker Activity (AID 2283053); settings: primary human foreskin fibroblasts; actives raise or lower the signal
How it was run: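 Cells: human dermal foreskin fibroblasts. Exposure: 24 h post-dosing. Detection: IP-10 ELISA, with values expressed against DMSO controls and fitted in both directions.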

[15] = read-out: Urokinase-type plasminogen activator receptor (uPAR), PLAUR (gene 5329); test: BSK_CASM3C_uPAR: BioMAP Diversity Plus: CASM3C Assay for Urokinase-type plasminogen activator receptor (uPAR) Biomarker Activity (AID 2283054); settings: primary human coronary artery smooth muscle cells; actives raise or lower the signal;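 further: cell-surface uPAR protein level quantified by ELISA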
[16] = read-out: Vascular cell adhesion molecule 1 (VCAM1), VCAM1 (gene 7412); test: BSK_CASM3C_VCAM1: BioMAP Diversity Plus: CASM3C Assay for Vascular cell adhesion molecule 1 (VCAM1) Biomarker Activity (AID 2283055); settings: primary human coronary artery smooth muscle cells; actives raise or lower the signal;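 further: VCAM-1 protein level quantified by ELISA on the cells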
[17] = read-out: Collagen III, COL3A1 (gene 1281); test: BSK_hDFCGF_CollagenIII: BioMAP Diversity Plus: hDFCGF Assay for Collagen III Biomarker Activity (AID 2283056); settings: primary human foreskin fibroblasts; actives raise or lower the signal
How it was run: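 Cells: human foreskin fibroblasts, primary. Dosing followed by 24 h incubation, then ELISA for collagen III. Both increases and decreases scored relative to DMSO.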

[18] = read-out: Epidermal growth factor receptor (EGFR), EGFR (gene 1956); test: BSK_hDFCGF_EGFR: BioMAP Diversity Plus: hDFCGF Assay for Epidermal growth factor receptor (EGFR) Biomarker Activity (AID 2283057); settings: primary human foreskin fibroblasts; actives raise or lower the signal
How it was run: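 Dosing human primary skin fibroblasts, then measuring surface EGFR by ELISA at 24 h, gives the endpoint; gains and losses relative to DMSO were fitted in both directions.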

[19] = read-out: Interleukin-8 (IL8), CXCL8 (gene 3576); test: BSK_hDFCGF_IL8: BioMAP Diversity Plus: hDFCGF Assay for Interleukin-8 (IL8) Biomarker Activity (AID 2283058); settings: primary human foreskin fibroblasts; actives raise or lower the signal
How it was run: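 IL-8 levels from compound-treated primary human fibroblasts were read by ELISA at 24 h, with DMSO serving as baseline for bidirectional fitting.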

[20] = BSK_hDFCGF_Proliferation: Cell Proliferation Assessment in the BioMAP Diversity Plus: hDFCGF Assay (AID 2283059); settings: primary human foreskin fibroblasts;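 further: curves fitted for both rise and fall of signal versus DMSO baseline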
How it was run: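 Sub-confluent human foreskin fibroblast cultures receive test chemical […]. Relative cell number is quantified by sulforhodamine B staining (0.1%, after 10% TCA fixation) at 560 nm, with bidirectional fitting referenced to DMSO.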

Measured: AC50

FC(F)(F)C(F)(F)C(F)(F)C(F)(F)C(F)(F)C(F)(F)C(F)(F)CCI
inactive: [1] | [2] | [3] | [4] | [5] | [6] | [7] | [8] | [9] | [10] | [11] | [12] | [13] | [14] | [15] | [16] | [17] | [18] | [19]
active: [14] 2.45 µM | [17] 2.26 µM | [20] 1.78 µM and 1.25 µM

O=C(c1ccccc1)c1ccc(O)cc1O
active: [13] 13.6 µM
inactive: [1] | [2] | [3] | [4] | [5] | [6] | [7] | [8] | [9] | [10] | [11] | [12] | [14] | [15] | [16] | [17] | [18] | [19] | [20]

C=CC(=O)OCCC(F)(F)C(F)(F)C(F)(F)C(F)(F)F
inactive: [1] | [2] | [3] | [4] | [5] | [6] | [7] | [8] | [10] | [11] | [12] | [13] | [15] | [17] | [18] | [19] | [20]
active: [8] 15 µM | [9] 41.1 µM and 30 µM | [14] 30 µM and 21.3 µM | [16] 30 µM | [17] 21.9 µM | [20] 7.58 µM

NCC(F)(F)C(F)(F)C(F)(F)C(F)(F)C(F)(F)C(F)(F)C(F)(F)C(F)(F)F
inactive: [1] | [2] | [3] | [4] | [5] | [6] | [7] | [8] | [9] | [10] | [11] | [12] | [13] | [14] | [15] | [16] | [17] | [18] | [19] | [20]

O=S(=O)(OCC(F)(F)F)C(F)(F)C(F)(F)C(F)(F)C(F)(F)F
active: [9] 30 µM | [10] 653 nM | [13] 30 µM | [14] 15.9 µM and 16.4 µM | [16] 13.2 µM
inactive: [1] | [2] | [3] | [4] | [5] | [6] | [7] | [8] | [9] | [10] | [11] | [12] | [13] | [15] | [16] | [17] | [18] | [19] | [20]

O=C(O)C(F)(F)C(F)(F)C(F)(F)C(F)(F)C(F)(F)C(F)(F)C(F)F
inactive: [1] | [2] | [3] | [4] | [5] | [6] | [7] | [8] | [9] | [10] | [11] | [12] | [13] | [14] | [15] | [16] | [17] | [18] | [19] | [20]
active: [14] 8.52 µM | [17] 30 µM | [18] 30 µM and 1.81 µM

FC(F)(F)C(F)(F)C(F)(F)CC1CO1 (centres undefined)
inactive: [1] | [2] | [3] | [4] | [5] | [6] | [7] | [8] | [9] | [10] | [11] | [12] | [13] | [14] | [15] | [16] | [17] | [18] | [19] | [20]
active: [14] 12.9 µM

NC(=O)C(F)(F)C(F)(F)C(F)(F)C(F)(F)C(F)(F)C(F)(F)C(F)(F)F
inactive: [1] | [2] | [3] | [4] | [5] | [6] | [7] | [8] | [9] | [10] | [11] | [12] | [13] | [14] | [15] | [16] | [17] | [18] | [19] | [20]

C=CC(=O)OCC(F)(F)C(F)(F)C(F)(F)COC(=O)C=C
inactive: [13] | [18]
active: [1] 30 µM and 17 µM | [2] 15.4 µM and 11.4 µM | [3] 26.6 µM and 22.5 µM | [4] 38.6 µM and 27.7 µM | [5] 40.1 µM and 34.8 µM | [6] 42.2 µM and 42.9 µM | [7] 44.3 µM and 42.5 µM | [8] 8.23 µM and 8.81 µM | [9] 27.1 µM and 25.4 µM | [10] 41.4 µM and 33.7 µM | [11] 44.9 µM and 28.3 µM | [12] 7.48 µM and 7.64 µM | [13] 7.91 µM | [14] 1.26 µM and 1.32 µM | [15] 48.3 µM and 47.6 µM | [16] 30 µM and 25.8 µM | [17] 5.04 µM and 1.49 µM | [19] 3.92 µM and 4.38 µM | [20] 111 nM and 1.28 µM

FC(F)(F)C(F)(F)C(F)(F)C(F)(F)C(F)(F)C(F)(F)CC[Si](Cl)(Cl)Cl
inactive: [1] | [2] | [3] | [4] | [5] | [6] | [7] | [8] | [9] | [10] | [11] | [12] | [13] | [14] | [15] | [16] | [17] | [18] | [19] | [20]
